# Experimental data taken from the supplement of paper PMC8728848.
# This is one part of a sample in which the strongest signals are shown more often than they occur.
# Legend:
# Experiment in all cases: glycan array binding signal (z-score within array); higher = stronger binding
# Conditions in all cases: glycan notation: IUPAC condensed, linker removed; mutation: Y228A
# [1] = target: Gal(b1-3)[Neu5Ac(a2-6)]GalNAc
# Summary of the method: (§1)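 Glycan array data came from 3228 arrays in the Consortium for Functional Glycomics database, and only arrays with an available protein sequence were kept. Glycan names were put into IUPAC-condensed notation, and columns mapping to the same glycan were averaged. The binding signal is a within-array Z-score, averaged across arrays of one protein sequence run at different concentrations or buffers and across linkers. A negative Z-score can be read as non-binding.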
# [2] = target: Gal(b1-4)Glc6S
# Summary of the method: as §1
# [3] = target: Gal(b1-4)GlcNAc(b1-2)[Gal(b1-4)GlcNAc(b1-6)]Man(a1-6)[GlcNAc(b1-4)][Gal(b1-4)GlcNAc(b1-2)[Gal(b1-4)GlcNAc(b1-4)]Man(a1-3)]Man(b1-4)GlcNAc(b1-4)[Fuc(a1-6)]GlcNAc
# Summary of the method: as §1
# [4] = target: Gal(b1-4)GlcNAc(b1-6)Gal(b1-4)GlcNAc
# Summary of the method: as §1
# [5] = target: Gal(b1-4)GlcNAc(b1-6)[Gal(b1-4)GlcNAc(b1-3)]GalNAc
# Summary of the method: as §1
# [6] = target: Gal3S(b1-3)GalNAc
# Summary of the method: as §1
# [7] = target: Gal3S4S(b1-4)GlcNAc
# Summary of the method: as §1
# [8] = target: Gal4S6S(b1-4)GlcNAc
# Summary of the method: as §1
# [9] = target: Gal6S(b1-3)GlcNAc6S
# Summary of the method: as §1
# [10] = target: Gal6S(b1-4)Glc6S
# Summary of the method: as §1
# [11] = target: GalNAc(b1-3)Gal(a1-4)Gal(b1-4)GlcNAc
# Summary of the method: as §1
# [12] = target: GalNAc3S(b1-4)GlcNAc
# Summary of the method: as §1
# [13] = target: Glc(b1-4)Glc
# Summary of the method: as §1
# [14] = target: GlcA3S(b1-3)Gal(b1-4)GlcNAc(b1-2)Man
# Summary of the method: as §1
# [15] = target: GlcNAc(b1-2)[GlcNAc(b1-6)]Man(a1-6)[GlcNAc(b1-2)Man(a1-3)]Man(b1-4)GlcNAc(b1-4)[Fuc(a1-6)]GlcNAc
# Summary of the method: as §1
# [16] = target: GlcNAc(b1-3)Gal(b1-4)GlcNAc(b1-3)Gal(b1-4)GlcNAc(b1-3)Gal(b1-4)GlcNAc(b1-2)Man(a1-3)[GlcNAc(b1-3)Gal(b1-4)GlcNAc(b1-3)Gal(b1-4)GlcNAc(b1-3)Gal(b1-4)GlcNAc(b1-2)Man(a1-6)]Man(b1-4)GlcNAc(b1-4)[Fuc(a1-6)]GlcNAc
# Summary of the method: as §1
# [17] = target: GlcNAc(b1-3)[GlcNAc(b1-6)]Gal(b1-4)GlcNAc
# Summary of the method: as §1
# [18] = target: GlcNAc(b1-3)[GlcNAc(b1-6)]GalNAc
# Summary of the method: as §1
# [19] = target: Man(a1-2)Man(a1-2)Man(a1-6)[Man(a1-3)]Man
# Summary of the method: as §1
# [20] = target: Man(a1-3)[Man(a1-6)]Man(a1-6)[Man(a1-3)]Man
# Summary of the method: as §1
# [21] = target: Neu5Ac(a2-3)Gal(b1-3)GlcNAc(b1-3)Gal(b1-3)GlcNAc
# Summary of the method: as §1
# [22] = target: Neu5Ac(a2-3)Gal(b1-3)[Neu5Ac(a2-6)]GlcNAc(b1-3)[Fuc(a1-3)[Gal(b1-4)]GlcNAc(b1-6)]Gal(b1-4)Glc
# Summary of the method: as §1
# [23] = target: Neu5Ac(a2-3)Gal(b1-4)GlcNAc(b1-2)Man(a1-3)[Neu5Ac(a2-6)Gal(b1-4)GlcNAc(b1-2)Man(a1-6)]Man(b1-4)GlcNAc(b1-4)GlcNAc
# Summary of the method: as §1
# [24] = target: Neu5Ac(a2-3)Gal(b1-4)GlcNAc(b1-3)Gal
# Summary of the method: as §1
# [25] = target: Neu5Ac(a2-3)Gal(b1-4)[Fuc(a1-3)]GlcNAc
# Summary of the method: as §1
# [26] = target: Neu5Ac(a2-6)Gal(b1-4)GlcNAc(b1-3)Gal(b1-4)GlcNAc(b1-3)Gal(b1-4)GlcNAc
# Summary of the method: as §1
# [27] = target: Neu5Gc(a2-3)Gal(b1-3)GlcNAc
# Summary of the method: as §1
# [28] = target: Neu5Gc(a2-3)Gal(b1-3)[Fuc(a1-4)]GlcNAc
# Summary of the method: as §1
binder,measurement,setting,value
"Epa1-NP-mutant-Y228A (Candida glabrata), Q6VBJ0 (protein) MILNPALFLNKCVCIYTTLILLLLTNGGYATSSNDISLASKDPTTFPLGCSPDITTPKKGLSMELYSYDFRKKGSYPCWDAAYLDPNYPRTGYKSHRLLAKVDGVTGNINFYYHATKGCTPQLGHLPASYNYPKPLTMTNFTMLLYGYFRPKVTGFHTFTISADDLLFVNFGAGNAFDCCRRDSSADHFGNYQAYAIWGSKTAKDELTVHLDAGVYYPIRLFYNNREADGALSFTFKTESNENTVSDFSEYFFSLDDTEEGCPGLISYDSSCASVKTSKIIGIDYHTETPNENLVPITKTIYHLGIPCTGTTTTPLCGSGFYDPLANKCVTINTSSTSSVTKTTSHTTSKEVSFHSSISSQKTLIPKSIPSPYGPIKSQSIPTEMETSSEISSSEYAFSDVISTPSHSPYTKKHSSLNSSSYTSTVIHSLTSYSISQGIFSTSLSEQNITSKSSTDKFSTATSMSNNITQSSIIISQFSTNNENYTTTSMHTSSDKISTETLNNSISTTTSILFSNSSTILKNNTTIISSDKDTHYHPVNPTIVCSTNKTEIICASITQPSISNSNNHWSSSVLKFNSTTVRSTLPSSAGSNETSINVPFSSSTESNTSTSSTSTSNSKMVRSTLPSSAGSNETSISVPFSSSTESNTSTSSTSTSNSKMVRSTLPSSAGSNETSINVPFSSSTESNTSTSSTSTSNSKTVRSTPFSSAGIIMTSLSQRNNKSASSYASSNSKCYNTADSCRKVHSTPSYLLTSSYTSEGVDYDCSLVSTKLKINDTNCVNNKHTTKSCLKTSVTTTIPTLEIKTARKSSSNTIGLHSYPTSSPNKSISSAPIIGYISSFKTIKTASPSYQTSDLTTITTITSLNNPGSTAVENTHESNDKSRKTSSNDISSKHSVIKETKDAVESSNKSHQTNTLKCSSIIIASSSHNSYESLGGTTLTLTLSKVYSPQNNDTLPFLEISEVNPSRTVLPESSKMMQYLTSTEERNKTARNTIATNIVSISTFHFEGEGNAIRMGYTQLLLMLIGIIVMNIGT",glycan array binding signal (z-score),[1],0.209
same,glycan array binding signal (z-score),[2],2.93
same,glycan array binding signal (z-score),[3],0.803
same,glycan array binding signal (z-score),[4],2.72
same,glycan array binding signal (z-score),[5],0.637
same,glycan array binding signal (z-score),[6],-0.153
same,glycan array binding signal (z-score),[7],-0.259
same,glycan array binding signal (z-score),[8],-0.16
same,glycan array binding signal (z-score),[9],5.91
same,glycan array binding signal (z-score),[10],4.82
same,glycan array binding signal (z-score),[11],-0.145
same,glycan array binding signal (z-score),[12],-0.321
same,glycan array binding signal (z-score),[13],-0.246
same,glycan array binding signal (z-score),[14],-0.24
same,glycan array binding signal (z-score),[15],0.217
same,glycan array binding signal (z-score),[16],-0.139
same,glycan array binding signal (z-score),[17],-0.235
same,glycan array binding signal (z-score),[18],-0.277
same,glycan array binding signal (z-score),[19],-0.127
same,glycan array binding signal (z-score),[20],-0.287
same,glycan array binding signal (z-score),[21],-0.295
same,glycan array binding signal (z-score),[22],-0.172
same,glycan array binding signal (z-score),[23],-0.237
same,glycan array binding signal (z-score),[24],-0.11
same,glycan array binding signal (z-score),[25],-0.209
same,glycan array binding signal (z-score),[26],-0.307
same,glycan array binding signal (z-score),[27],-0.069
same,glycan array binding signal (z-score),[28],-0.119
